Experimental data from ChEMBL document CHEMBL4513216, “Probing the Open Global Health Chemical Diversity Library for Multistage-Active Starting Points for Next-Generation Antimalarials” (ACS Infect Dis, 2020).
The whole screen tested about 65,000 compounds, of which about 2,100 (3.2%) showed an effect of 50% or more. The median lay at about -52%. Many of the other results were omitted from the sample, so strong results are more common in it than they were.

test system: Plasmodium falciparum; test: Screen against P. falciparum Asexual Blood Stage (ABS), at 5uM; format: functional, Dd2; settings: tested at 5 uM

Point of comparison: NC(=O)CC1CC2(CCNCC2)c2cc(F)ccc21 (centres undefined), INHIBITION -82.7%. Against it:
- O=C(c1ccncc1)N1CCN2C[C@H](Oc3cncnc3)C[C@H]2C1 — lower, -105%
- COc1ccc(C(C)NCc2cscn2)cc1Cn1cccn1 (centres undefined) — higher, 71.6%
- COc1ccc(CNC(C)Cn2cccn2)cc1OC (centres undefined) — higher, -66.8%
- COc1ccc(C(C)NCc2ccsc2)cc1Cn1cccn1 (centres undefined) — higher, 73.1%
- COc1cc(CNC(C)Cn2cccn2)cc(OC)c1OC (centres undefined) — higher, -12.2%
- N#Cc1ccc(OC[C@]23COC[C@H]2CN(Cc2ccoc2)C3)nc1 — higher, -15.7%
- Cc1ccc(CN2CC[C@@H]3[C@H]2CCC(=O)N3Cc2ccncc2)s1 — higher, -6.15%
- CSc1nccc(N2CCN(C)C3(CCNC(=O)CC3)C2)n1 (centres undefined) — higher, -69.1%
- O=C1C[C@@H]2CC[C@H](CN1)N2C1CCOCC1 — higher, -0.465%
- O=C1[C@H]2CN(Cc3nccs3)C[C@H]2CN1c1cncnc1 — higher, -64.4%
- O=C(CN(C1=NCCCCC1)c1ccc(Cl)cc1)c1ccccc1 — higher, 75.5%
- COCCN1CCN(S(=O)(=O)C2CC2)Cc2ccc(C)nc21 — higher, -12%
- COc1cccc(S(=O)(=O)N2C[C@@H](N(C)C)[C@H](C(C)C)C2)c1 — higher, 72.2%
- CN(C)[C@@H]1CN(Cc2cnn(C)c2)[C@@H]2COC[C@H]12 — lower, -104%
- Cc1c(F)cccc1S(=O)(=O)NC(C)(C)CN — higher, 80.9%
- Cc1cccc(CN2CC[C@H]3OCC[C@@]3(C(=O)N3CCCO3)C2)n1 — higher, -77.9%
- O=C1CC[C@H]2[C@@H](CCN2Cc2ccco2)N1 — higher, -46.7%
- O=C1CC2(CCNCC2)C(=O)N1c1cccc(F)c1 — lower, -155%
- c1ccc2c(c1)C(NC1CCCC1)CC21CCNCC1 (centres undefined) — higher, 75.7%
- Cc1ccc2c(c1)C(NC1CC1)CC21CCNCC1 (centres undefined) — higher, 83.2%
- Cc1ccc2c(c1)C(NC(C)C)CC21CCNCC1 (centres undefined) — higher, -41.2%
- COc1ccc2c(c1)C1(CCNCC1)CC2NC1CC1 (centres undefined) — higher, 0.674%
- Cc1ccc2c(c1)C1(CCNCC1)CC2NC(C)C (centres undefined) — higher, -31.2%
- Cc1ccc2c(c1)C1(CCNCC1)CC2NC1CC1 (centres undefined) — higher, 74.6%
- O=C1NC2(CCNCC2)CC1c1ccccc1 (centres undefined) — lower, -129%
- Fc1ccc2c(c1)C1(CCNCC1)CC2OCC1CC1 (centres undefined) — higher, 70.1%
- Cc1c(C2SCC(=O)Nc3c2cnn3C(C)(C)C)cnn1C (centres undefined) — higher, -41.3%
- CC(C)c1nccc([C@H]2C[C@@H]3CCN(Cc4ccco4)C[C@H]3O2)n1 — higher, -19.7%
